Inhibition data for 62 compounds are collected here from PubChem BioAssay AID777 (Sanford-Burnham Center for Chemical Genomics, 2007).

Screen size: about 96,000 compounds; about 19,000 (20%) were called active.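 Rule for the calls: active = blocking of liver enzyme CYP2C9 beyond about 50% at 5 µM (limit read from the data); inactive = the rest.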 Not all results are given here.

In the assay the target is Cytochrome P450 2C9 (Homo sapiens) (UniProt P11712). Kind of assay: blockers of cytochrome P450 2C9 activity – biochemical, luminescence, ADME assay, primary screen (AID 777). As to conditions: CYP2C9 Supersomes, luciferin-H conversion, at 5 µM, stronger effect = higher value.
Chain of Cytochrome P450 2C9 (Homo sapiens) (P11712 whole entry, looked up): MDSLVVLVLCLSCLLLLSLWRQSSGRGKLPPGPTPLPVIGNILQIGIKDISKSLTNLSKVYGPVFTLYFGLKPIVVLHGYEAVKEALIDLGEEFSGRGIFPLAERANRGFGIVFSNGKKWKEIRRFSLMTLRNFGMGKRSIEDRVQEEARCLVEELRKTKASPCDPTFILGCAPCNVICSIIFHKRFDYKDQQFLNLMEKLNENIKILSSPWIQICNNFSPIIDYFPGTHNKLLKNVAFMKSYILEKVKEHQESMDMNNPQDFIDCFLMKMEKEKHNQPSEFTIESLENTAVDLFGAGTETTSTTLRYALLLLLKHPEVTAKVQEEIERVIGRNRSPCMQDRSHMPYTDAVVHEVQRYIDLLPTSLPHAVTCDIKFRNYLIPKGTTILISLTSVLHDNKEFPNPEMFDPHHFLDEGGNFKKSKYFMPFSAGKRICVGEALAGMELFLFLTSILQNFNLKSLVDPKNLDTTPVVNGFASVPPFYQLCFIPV
As for `O=C1c2ccccc2C(O)N1Cc1ccccc1` (configuration not stated), the inhibition (as a rule, the change of the read-out against control, counted positive when it falls) was -2.8% (inactive).

As for `Cc1[nH][nH]c(=O)c1N=Nc1ccccc1`, the inhibition was 25.4% (inactive).

Consider `CN(C)S(=O)(=O)c1ccc(NC(=O)COC(=O)c2n[nH]c3ccccc23)cc1`, for which the inhibition was 13.8% (inactive).

With `CCN1CCCC1CNC(=O)c1cc2c(=O)n(C)c3ccccc3c2n1C` (configuration not stated), the inhibition is 8.3% (inactive).

Turning to `CCCCCCn1c(CN2CCCC(C)C2)nc2c1c(=O)n(C)c(=O)n2C` (configuration not stated), the inhibition is 9.5% (inactive).

Consider `O=S(=O)(c1cccc2nonc12)N1CCN(c2cccc(Cl)c2)CC1`, for which the inhibition was 12.3% (inactive).

Take `Cc1cccc(OCc2nnc(SCc3nc4cc(C(F)(F)F)ccc4c(=O)[nH]3)o2)c1`: the inhibition was 33% (inactive).

Consider `CC/C(=N\O)C(C)(C)/[N+]([O-])=C/c1ccc(Br)cc1`, for which the inhibition was 0.5% (inactive).

`CCOC1CCCCC1NS(=O)(=O)c1ccc(Cl)cc1` (configuration not stated): the inhibition is 5.6% (inactive).

In the case of `CCNS(=O)(=O)c1ccc(NC(=O)Nc2cccc(C(F)(F)F)c2)cc1`, the inhibition was 34.1% (inactive).

`CCOC(=O)C1=C(CSc2nccn2C)NC(=O)NC1c1ccc(OC)cc1` (configuration not stated): the inhibition is 17.2% (inactive).

Consider `Cc1ccccc1CSc1nnc(-c2ccccn2)n1N`, for which the inhibition was -28.8% (inactive).

Regarding `COc1cc2c(cc1OC)C(C(=O)NCc1ccco1)C1c3ccccc3CCN1C2=O` (configuration not stated), the inhibition was 42% (inactive).

With `O=C(CSc1nc2ccccc2o1)N1c2ccccc2Sc2ccc(Cl)cc21`, the inhibition was 60.9% (active).

Regarding `CCOc1ccc(-c2nc(C)sc2CC(=O)O)cc1`, the inhibition was -0.3% (inactive).

On to `COc1nc(OC)nc(N(C)CCO)n1`, for which the inhibition is 3% (inactive).

With `CCOC(=O)c1cc(NC(=O)c2cccnc2)cc(C(=O)OCC)c1`, the inhibition was 37.8% (inactive).

With `CCSc1ncnc2c(C#N)c3n(c12)CCCCC3`, the inhibition was 17.9% (inactive).

As for `Cc1ccc(-c2csc(NC(=O)Cc3cccs3)n2)cc1C`, the inhibition is 26.9% (inactive).

With `COCCOC(=O)C1=C(C)NC(=O)CC1c1cc2c(cc1Br)OCO2` (configuration not stated), the inhibition was 8.2% (inactive).

Regarding `CC(Nc1nc(N2CCCC2)nc2ccccc12)c1ccccc1` (configuration not stated), the inhibition was 11.6% (inactive).

As for `COc1ccc(OC)c(N=Cc2c(O)[nH]c3ccccc23)c1`, the inhibition was 15.1% (inactive).

As to `Cc1cc(C)cc(OCc2nnc(SCC(=O)Nc3ccccc3)o2)c1`, the inhibition is -3% (inactive).

With `C=CCOC(=O)C1=C(C)NC(SCC(=O)OCC)=C(C#N)C1c1ccc(C)cc1` (configuration not stated), the inhibition was 64.3% (active).

Turning to `COc1cccc(OCC(O)CN2CCN(CCO)CC2)c1` (configuration not stated), the inhibition is -2.9% (inactive).

As for `CC(c1ccccc1)n1c(NCCCn2ccnc2)nc2c1c(=O)[nH]c(=O)n2C` (configuration not stated), the inhibition was 96.2% (active).

As to `Clc1ccc2c(c1)C1=C(C(c3ccncc3)O2)C(c2ccc(Br)cc2)n2ncnc2N1` (configuration not stated), the inhibition was 82% (active).

`COc1ccc(C2=NOC3(CC(=O)N(c4ccc(Cl)cc4)C3=O)C2)c(OC)c1` (configuration not stated): the inhibition was 23% (inactive).

In the case of `O=C(Oc1ccc([N+](=O)[O-])cc1)c1ccc2ccccc2n1`, the inhibition was -28.9% (inactive).

In the case of `Cc1cccn2c(=O)c3cc(C(=O)N4COCC4(C)C)n(C)c3nc12`, the inhibition was -0.4% (inactive).

Take `COc1ccc(CCn2c(=N)c(C(=O)NCc3ccco3)cc3c(=O)n4cccc(C)c4nc32)cc1`: the inhibition is 14.3% (inactive).

Turning to `Cc1ccc(NC(=O)CN(C)S(=O)(=O)c2cnc[nH]2)cc1C`, the inhibition was 93.7% (active).

For `COC(=O)c1cn(-c2ccccc2)nc1-c1cccnc1`, the inhibition is 51.7% (active).

In the case of `CC(=O)c1ccc2c(ccc3ccccc32)c1`, the inhibition is 40.7% (inactive).

As to `CCNC(=S)N1CCN(C(=O)c2ccco2)CC1`, the inhibition was 1.2% (inactive).

Consider `CC(=O)Nc1ccc(S(=O)(=O)N2CCCC2C(=O)O)cc1` (configuration not stated), for which the inhibition is -11.7% (inactive).

Turning to `O=C(Cn1cc2c(n1)CCCCC2)NCCN1CCOCC1`, the inhibition is -11.3% (inactive).

For `COc1ccc(C(=O)Cn2nnc(-c3ccc(N4CCOCC4)cc3)n2)cc1OC`, the inhibition is -6% (inactive).

Regarding `COC(=O)C(NC(=O)c1ccc(OC)cc1)(Nc1ncc(S(=O)(=O)c2ccc([N+](=O)[O-])cc2)s1)C(F)(F)F` (configuration not stated), the inhibition is 66.3% (active).

Consider `CC(C)NC(=O)c1ccccc1S(=O)c1ccccc1C#N` (configuration not stated), for which the inhibition was -1.3% (inactive).

For the compound `O=C1OC(c2ccc(Cl)cc2)=N/C1=C\c1cccnc1`, the inhibition is 18.2% (inactive).

`CC(C)[C@H](NC(=O)Nc1ccc(S(N)(=O)=O)cc1)C(=O)O`: the inhibition was -7.3% (inactive).

As for `Oc1c(C(c2ccccn2)N2CCOCC2)ccc2cccnc12` (configuration not stated), the inhibition was -11.4% (inactive).

On to `O=C(O)c1cscn1`, for which the inhibition was -3.7% (inactive).

With `COc1cccc(-n2cc3c(c2-c2ccccc2)c(=O)n(C)c(=O)n3C)c1`, the inhibition is 64.6% (active).

`Cn1c(C(=O)OC(C(=O)NC2CCCCC2)c2ccccn2)cc2sccc21` (configuration not stated): the inhibition is -7.2% (inactive).

Regarding `Cc1[nH]n(-c2ccc([N+](=O)[O-])cc2)c(=O)c1C=NCCN1CCN(C(=O)c2ccccc2F)CC1`, the inhibition was 16.8% (inactive).

As for `CC1CC(C)CN(C/C=C/c2ccccc2[N+](=O)[O-])C1` (configuration not stated), the inhibition was 9.8% (inactive).

Regarding `CCOc1ccc(-c2nnn(CC(=O)N3CCN(c4ccc(OC)cc4)CC3)n2)cc1OCC`, the inhibition was 1.7% (inactive).

For `O=C(NCc1ccc2c(c1)OCO2)C1CCCN(S(=O)(=O)c2cccs2)C1` (configuration not stated), the inhibition was 92.5% (active).

Consider `O=C(c1ccc(CN2CCOCC2)cc1)N1CCN(c2ccccc2F)CC1`, for which the inhibition is 51.8% (active).

On to `O=C(NC1CCCC1)c1ccc(Br)s1`, for which the inhibition was 33.9% (inactive).

For `Cc1ccc(NC(=S)Nc2ncccc2C)c(C)c1`, the inhibition is -26.1% (inactive).

For `CCOC(=O)c1c(NC(=O)CCl)sc(C(=O)N(CC)CC)c1C`, the inhibition was 49.6% (inactive).

Take `CN1/C(=c2/s/c(=C3/C(=O)N(c4ccccc4)NC3=Nc3ccccc3)n(C)c2=O)C(C)(C)c2ccccc21`: the inhibition was 19% (inactive).

As for `CN1CCN(S(=O)(=O)c2ccc3[nH]cc(C(=O)O)c(=O)c3c2)CC1`, the inhibition was 2.4% (inactive).

For `Cc1ccc(N(CC(=O)Nc2cccc(N(C)S(C)(=O)=O)c2)S(C)(=O)=O)cc1`, the inhibition is 5.5% (inactive).

With `COc1ccc2c(c1)CCc1c(C(=O)Nc3c(C)n(C)n(-c4ccccc4)c3=O)noc1-2`, the inhibition was 14% (inactive).

For `O=C1c2cccnc2C(=O)N1Cc1cccs1`, the inhibition was 11.6% (inactive).

Regarding `CCCc1[nH]nc2c1C(c1ccc(OC(=O)c3ccco3)cc1)C(C#N)=C(N)O2` (configuration not stated), the inhibition is 52% (active).

Turning to `CC(=O)c1c(C)[nH]c(C(=O)NCc2ccc(C)cc2)c1C`, the inhibition was 49.2% (inactive).

With `CCc1c(-c2ccccc2)nc(N)c(C#N)c1-c1cccs1`, the inhibition is 21.7% (inactive).
